These results are taken from PubChem BioAssay.

Several values for one entry are separate records, joined by “and”; a condition that tells them apart may be missing. Equal entries are not always repeated. Activity calls are given as the source filed them. Unless noted, no stated cut-off is given here; in the data, active means parasite load remaining mostly below about 12% (no sharp cut-off); inactive means mostly above about 10%.

Assay [1] is described as follows: yeast 75Q aggregation reduction – 75Q-TubU reporter (AID 1593). The settings on record: Yeast 75Q polyglutamine aggregation reporter.
Assay [2] is described as follows: blockers of cytochrome c efflux from mitochondria – biochemical, purified mitochondria (AID 1603).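 Further: mouse liver mitochondria challenged with calcium chloride; signal normalized to the plate average as 100%.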 Particulars: stronger effect = lower value.
Assay [3] in a line: polyglutamine aggregate formation blockers (AID 1604). Particulars: polyglutamine-induced protein aggregation inhibition assay; stronger effect = higher value; tested at 2.5 µM.
A short description of assay [4]: P. berghei load reduction in hepatocytes – cell-based, HepG2, luciferase luminescence, HepG2 viability, primary screen (AID 624349).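 Further: 100% = mean of DMSO negative control wells on the same plate.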 Particulars: P. berghei liver stage in HepG2, luciferase luminescence, concentration not given here; parasite load remaining: stronger effect = lower value; viability: measured here: HepG2 viability without parasites.
Assay [5] in a line: Wnt pathway potentiators raising nuclear beta-catenin – imaging, WNT3A-conditioned medium, mouse C2C12, NPC library, primary screen (AID 1117326; in the data active means nuclear beta-catenin stimulation mostly above about 4.2%, no sharp cut-off; inactive means mostly below about 10%). Particulars: stronger effect = higher value.
The nature of assay [6]: stimulators of insulin release from INS-1E, primary screen, cell-based, 5 mM glucose, NPC library (AID 1117329;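 active means compound raises insulin release from rat beta cells at 5 mM glucose, no numeric limit stated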). The settings on record: rat INS-1E insulin secretion, at 10 µM, stronger effect = higher value.
Assay [7] in a line: growth inhibition of GSK3B-pretreated HCT116 cells – cell-based, CellTiter-Glo, 0.2 to 20 µM (AID 1117336;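 active means compounds lowering colon cancer cell viability after pretreatment blocking the GSK3B kinase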). The settings on record: HCT116 viability after GSK3B inhibitor, at 20 µM, stronger effect = higher value.
Assay [8] can be described thus: inhibition of endothelial tube formation, primary screen, imaging, VEGF stimulated, CD31 staining, tube area, NPC library (AID 1117340;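 active means compound that reduces growth-factor-driven endothelial tube area in a mixed cell culture, no cutoff stated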). The settings on record: VEGF-stimulated ADSC/ECFC co-culture, at 10 µM, stronger effect = higher value.
A short description of assay [9]: GLP1 release stimulators, primary, NCI-H716, NPC library (AID 1117341;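 active means compound raises GLP1 secretion from the human gut endocrine cells, with no numeric limit stated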). Particulars: NCI-H716 cells, at 10 µM, stronger effect = higher value.
Assay [10] in a line: HCT116 colon cancer cell growth inhibition, primary screen, CellTiter-Glo luminescence, NPC library (AID 1117342;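 active means compounds that lower survival of HCT116 colon cancer cells in the luminescence readout, no numeric limit stated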). Particulars: at 20 µM (top of the series).
Assay [11] is described as follows: reduced SW480 viability measured with CellTiter-Glo, NPC library, primary (AID 1117343;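 active means compounds that lower viability of the colon cancer cells in the luminescence readout, with no numeric limit stated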). The settings on record: CellTiter-Glo luminescence; at 20 µM (top of the series).
A short description of assay [12]: NPC library primary testing for decreased DLD-1 cell viability via CellTiter-Glo (AID 1117346;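 active means compounds that lower survival of DLD-1 colon cancer cells in the luminescence readout, no cutoff given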). The settings on record: DLD-1 viability, CellTiter-Glo luminescence; at 20 µM (top of the series).
The nature of assay [13]: EMT-state selective cytotoxicity in co-culture – imaging, PC-3E GFP, TEM4-18 mCherry, primary screen (AID 1345086;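 active means compounds killing one labelled cell type while sparing the other, by normalised counts and ratio limits, not self-fluorescent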;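 on all read-outs here: cells exposed to compound for 72 h before imaging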;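 on red/green cell ratio (normalised): normalised mesenchymal count divided by normalised epithelial count so high means epithelial killing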). Particulars: PC-3E GFP / TEM4-18 mCherry co-culture, imaging cell counts, at 1 µM; for red/green cell ratio (normalised): actives lie on both sides.
In assay [14] the test system is Aerobactin synthetase IucA (Klebsiella pneumoniae hvKP1). As to the kind of experiment: IucA enzyme inhibition, primary screen, biochemical, Spectrum library (AID 1346200; call rule not given here;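 further: 100% = wells without compound and 0% = wells lacking enzyme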). The settings on record: malachite green pyrophosphate, A620, at 8 µM, stronger effect = lower value.
The nature of assay [15]: MELAS cybrid and Rieske KO viability enhancers – cell-based, MELAS cybrids, Rieske KO mouse fibroblasts, CellTiter-Glo, primary screen (AID 1508586;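 active means mean z-score across replicates of 1.96 or higher in either the MELAS or the Rieske mutant cell line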;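 further: z relative to plate mean and SD of compound and empty wells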). Particulars: low glucose.
Assay [16] has as its target NAD(+) hydrolase SARM1 (Homo sapiens) (UniProt Q6SZW1). As to the kind of experiment: blocking NAD cleavage by SARM1 SAM-TIR – cell lysate, NAD-Glo luminescence (AID 1508614;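 active means compound whose remaining NAD level is above about 45 nM, limit read from the data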). Particulars: SAM-TIR HEK293T lysate NADase, at 1 µM, stronger effect = higher value.
The target of assay [17] is Mitogen-activated protein kinase 7 (Homo sapiens) (UniProt Q13164). As to the kind of experiment: Gal4-ERK5 driven luciferase induction – cell-based, HTS, primary screen (AID 1508626;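 active means luciferase signal above three times the same-plate solvent-only control wells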;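 further: luciferase driven by Gal4-ERK5 fusion binding five Gal4 sites before minimal TATA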). Particulars: HeLa Gal4-ERK5 transactivation, 18 h, at 5 µM, stronger effect = higher value.
Assay [18] can be described thus: galactose survival enhancers in mitochondrial complex I cybrids – cell-based, galactose medium, ATP luminescence, primary screen (AID 1645843;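 active means z-score of at least 1.8 in each of two replicates, scored against plate mean and spread of sample wells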;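 further: positive z means more ATP and so rescue of galactose-driven cybrid death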). The settings on record: complex I mutant cybrid cells, 72 h, stronger effect = higher value.
Assay [19] can be described thus: viability loss with induced miR-34 in A549 – imaging, A549 dox-inducible miR-34, nuclei and caspase counts, primary screen (AID 1347080;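 active means compounds whose cell count with miR-34 switched on is under 0.7 times the count with it off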). Particulars: A549 miR-34 inducible, Hoechst nuclei count, 48 h.
The mark [20] stands for this setting: measured here: epithelial PC-3E GFP cell survival.
Setting [21] is: measured here: mesenchymal TEM4-18 mCherry cell survival.
Setting [22] is: MELAS cybrid survival, CellTiter-Glo 48 h, stronger effect = higher value.
The mark [23] stands for this setting: Rieske KO mouse fibroblast survival, CellTiter-Glo 72 h.
[24] abbreviates: measured here: relative caspase fold change +Dox/-Dox.
The mark [25] stands for this setting: measured here: total cells with miR-34 induction, stronger effect = lower value.
[26] abbreviates: measured here: total cells without miR-34 induction.

Sequence of NAD(+) hydrolase SARM1 (Homo sapiens) (Q6SZW1 whole entry, looked up, the tested form may be a part): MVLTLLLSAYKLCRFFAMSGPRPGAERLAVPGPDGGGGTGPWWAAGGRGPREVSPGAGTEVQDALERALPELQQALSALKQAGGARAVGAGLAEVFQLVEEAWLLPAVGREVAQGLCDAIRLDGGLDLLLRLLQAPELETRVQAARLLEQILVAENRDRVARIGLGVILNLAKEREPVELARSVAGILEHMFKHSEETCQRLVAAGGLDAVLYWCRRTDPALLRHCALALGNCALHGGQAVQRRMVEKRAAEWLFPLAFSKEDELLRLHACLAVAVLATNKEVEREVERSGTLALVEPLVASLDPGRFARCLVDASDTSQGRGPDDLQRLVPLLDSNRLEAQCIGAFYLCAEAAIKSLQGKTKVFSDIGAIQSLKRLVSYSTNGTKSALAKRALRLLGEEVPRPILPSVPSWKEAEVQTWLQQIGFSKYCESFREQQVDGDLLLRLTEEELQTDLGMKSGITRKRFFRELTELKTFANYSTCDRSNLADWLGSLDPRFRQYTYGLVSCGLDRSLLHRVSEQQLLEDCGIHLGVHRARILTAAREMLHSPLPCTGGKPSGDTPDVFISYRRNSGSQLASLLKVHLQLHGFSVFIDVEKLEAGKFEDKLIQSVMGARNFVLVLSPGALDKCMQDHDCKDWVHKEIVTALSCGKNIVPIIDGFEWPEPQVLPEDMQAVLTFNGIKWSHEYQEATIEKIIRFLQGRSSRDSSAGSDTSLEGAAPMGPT
Sequence of Mitogen-activated protein kinase 7 (Homo sapiens) (Q13164 whole entry, looked up, the tested form may be a part): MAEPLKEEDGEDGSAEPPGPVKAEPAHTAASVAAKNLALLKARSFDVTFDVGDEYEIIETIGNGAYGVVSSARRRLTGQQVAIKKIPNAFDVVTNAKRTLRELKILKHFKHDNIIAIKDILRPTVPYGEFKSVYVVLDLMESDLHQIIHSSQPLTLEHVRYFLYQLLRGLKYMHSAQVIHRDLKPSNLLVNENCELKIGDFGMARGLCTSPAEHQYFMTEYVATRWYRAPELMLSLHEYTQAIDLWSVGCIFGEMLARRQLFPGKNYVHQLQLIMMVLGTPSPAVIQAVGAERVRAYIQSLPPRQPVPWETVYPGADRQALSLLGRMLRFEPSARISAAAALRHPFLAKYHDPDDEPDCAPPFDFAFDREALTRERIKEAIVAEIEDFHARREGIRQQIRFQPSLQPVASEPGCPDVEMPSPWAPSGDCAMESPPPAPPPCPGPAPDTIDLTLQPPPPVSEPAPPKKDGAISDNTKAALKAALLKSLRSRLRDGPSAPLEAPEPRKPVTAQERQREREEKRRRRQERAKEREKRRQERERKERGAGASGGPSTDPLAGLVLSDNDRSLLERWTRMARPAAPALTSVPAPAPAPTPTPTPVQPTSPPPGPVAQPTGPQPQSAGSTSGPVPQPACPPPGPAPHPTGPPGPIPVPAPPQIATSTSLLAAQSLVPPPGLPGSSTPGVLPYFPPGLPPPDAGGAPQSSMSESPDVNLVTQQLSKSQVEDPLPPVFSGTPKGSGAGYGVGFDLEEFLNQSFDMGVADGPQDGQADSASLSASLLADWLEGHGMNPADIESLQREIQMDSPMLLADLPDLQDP

In the case of `COc1ccc(C(=O)N2CCCC2=O)cc1`, the score in assay [1] came to 0.89. For the same molecule, the cytochrome c release ratio in [2] is 0.98. Besides, the inhibition of aggregation in assay [3] is 60.5%. In addition, the parasite load remaining in assay [4] is 27.9% (inactive) and 46.2% (inactive). In addition, in assay [4], the viability was 90.5% and 108%. Besides, the nuclear beta-catenin stimulation in assay [5] (at 10 µM) was 0.6% (inactive); in assay [5] (stimulation, at 2 µM) it was 1.5%. Besides, the insulin secretion stimulation in [6] was -0.2% (inactive). In addition, the viability decrease in assay [7] was -7.2% (inactive). Also, the tube area decrease in [8] is -6.9% (inactive). Besides, the GLP1 secretion stimulation in assay [9] was -1% (inactive). In [10], the inhibition of viability was -1% (inactive). The viability decrease (inhibition) was 8.2% (inactive) in [11] and 2.2% (inactive) in assay [12]. Moreover, the red/green cell ratio (normalised) in assay [13] was 1.03 (inactive). The normalised cell number in assay [13] (setting [20]) amounted to 1.3; in assay [13] (setting [21]), 1.35. Moreover, in [14], the activity remaining is 112% (inactive). Besides, the z-score in assay [15] (setting [22]) is 0.14 (inactive) and 0.301 (inactive) and -1.05 (inactive); in [15] (setting [23]), 1 and 0.247 and -0.762; in assay [18], 0.545 (inactive) and 0.9 (inactive) and 0.65 (inactive). Besides, the remaining NAD in assay [16] is 10 nM (inactive). Moreover, in [17], the luciferase signal was 60 AU (inactive).
Turning to `Nc1ccncc1`, in assay [1], the score was 1.34. The cytochrome c release ratio in assay [2] came out at 0.88. Also, the inhibition of aggregation in assay [3] is -27.8%. The parasite load remaining in [4] was 151% (inactive) and 61% (inactive). Also, in assay [4], the viability was 71.5% and 95.5%. Further, the nuclear beta-catenin stimulation was -0.9% (inactive) in assay [5] (at 10 µM) and 0.7% in assay [5] (stimulation, at 2 µM). Besides, in assay [6], the insulin secretion stimulation was 0% (inactive). The viability decrease in [7] is -0.55% (inactive). Further, the tube area decrease in [8] is -8.7% (inactive). Besides, the GLP1 secretion stimulation in assay [9] was 2.4% (inactive). Further, in [10], the inhibition of viability is 1.7% (inactive). For the same molecule, the viability decrease (inhibition) is 11.9% (active) in [11] and -6.35% (inactive) in [12]. Also, the red/green cell ratio (normalised) in assay [13] was 0.8 (inactive). Also, the values for the normalised cell number in [13] (setting [20]) and in [13] (setting [21]) were 1.23 and 0.99, respectively. In addition, the activity remaining in assay [14] was 105% (inactive). In addition, in [16], the remaining NAD was 10 nM (inactive). The luciferase signal in assay [17] was 32 AU (inactive). The z-score in assay [18] was 0.855 (inactive) and 0.215 (inactive).
With `NC(=O)OCCCc1ccccc1`, in assay [4], the parasite load remaining was 136% (inactive). Besides, the viability in assay [4] is 89.7%. For the same molecule, the nuclear beta-catenin stimulation in assay [5] (at 10 µM) was 0.8% (inactive); in assay [5] (stimulation, at 2 µM), 0.3%. For the same molecule, the insulin secretion stimulation in [6] was -2.9% (inactive). Moreover, the viability decrease in [7] is -9.45% (inactive). Besides, the tube area decrease in assay [8] is 18% (inactive). Also, the GLP1 secretion stimulation in [9] was 0.9% (inactive). Further, in assay [10], the inhibition of viability is 4.5% (inactive). Further, the viability decrease (inhibition) in [11] is -4.9% (inactive); in assay [12], -16.8% (inactive). Further, the figures for the fold change in assay [19] (stronger effect = lower value) and in assay [19] (setting [24]) were 0.887 (inactive) and 1.34, respectively. The cell count in assay [19] (setting [25]) came to 9650; in assay [19] (setting [26]), 10900. Also, the z-score in assay [15] (setting [22]) was -0.606 (inactive); in assay [15] (setting [23]), -0.33; in [18], 0.64 (inactive).
In [1], `Oc1cccc2cccnc12` showed a score of 0.03. For the same molecule, the cytochrome c release ratio in assay [2] stood at 0.94. Further, the inhibition of aggregation in assay [3] was found to be 83.3%. In addition, in assay [4], the parasite load remaining was 64.5% (inactive) and 25.4% (inactive). Besides, the viability in assay [4] is 53.5% and 57.1%. The nuclear beta-catenin stimulation in [5] (at 10 µM) is 6.4% (inactive); in [5] (stimulation, at 2 µM), 0.8%. In assay [6], the insulin secretion stimulation is -1% (inactive). The viability decrease in assay [7] is -3.1% (inactive). The tube area decrease in assay [8] was -4.7% (inactive). Moreover, the GLP1 secretion stimulation in assay [9] is 81.5% (active). The inhibition of viability in assay [10] was 8.1% (inactive). For the same molecule, the figures for the viability decrease (inhibition) in assay [11] and in [12] were 68.4% (active) and 53.9% (active), respectively. Further, the red/green cell ratio (normalised) in [13] is 1.03 (inactive). Besides, the values for the normalised cell number in [13] (setting [20]) and in assay [13] (setting [21]) were 0.9 and 0.93, respectively. Further, in assay [14], the activity remaining was 111% (inactive). The fold change in assay [19] (stronger effect = lower value) is 0.857 (inactive); in assay [19] (setting [24]), 0.864. In addition, the cell count amounted to 8140 in assay [19] (setting [25]) and 9500 in assay [19] (setting [26]). Moreover, in [16], the remaining NAD was 10 nM (inactive).
